In PubChem BioAssay one finds composite z-score and z-score data, which are given here for 35 molecules.

The source made the active and inactive calls.

The nature of one test: probe aCHRDL2 binding to arrayed compounds – biochemical, biotinylated probe, 635/667 nm fluorescence, primary screen (AID 1100). Conditions: small-molecule microarray, higher = more signal.
In turn, `COc1ccc(C#Cc2ccc3c(c2)[C@]2(C(=O)N3)[C@H](C(=O)Nc3nc4ccccc4s3)[C@H]3C(=O)O[C@H](c4ccccc4)[C@H](c4ccccc4)N3[C@@H]2c2ccccc2OCCO)cc1` showed a composite z-score of -0.125. `C=CCNC(=O)[C@@H]1[C@H]2C(=O)O[C@H](c3ccccc3)[C@H](c3ccccc3)N2[C@H](c2ccc(OCCO)cc2)[C@@]12C(=O)N(C(=O)OCCOC)c1ccc(C#CCCO)cc12` had a composite z-score of 0.171. On to `COCC(=C=CC[C@@H](O)c1cccc(OCCO)c1)CCO`, for which the composite z-score came to 0.268. The same measure, in the same setting: to `COCCOC(=O)N1C(=O)[C@@]2(c3cc(C#CC4(O)CCCCCC4)ccc31)[C@H](C(=O)N1CCN(c3ncccn3)CC1)[C@H]1C(=O)O[C@H](c3ccccc3)[C@H](c3ccccc3)N1[C@@H]2c1ccccc1OCCO` belongs -0.113; to `[N-]=[N+]=Nc1ccccc1C[C@]1(C(=O)O)N=C(c2ccc(OCCCO)cc2)O[C@H]1c1ccccc1N=[N+]=[N-]`, 1.12.

For `NC(=O)NCC#Cc1ccc2c(c1)[C@]1(C(=O)N2)[C@H](C(=O)N2CCN(c3ncccn3)CC2)[C@H]2C(=O)O[C@H](c3ccccc3)[C@H](c3ccccc3)N2[C@@H]1c1ccc(OCCO)cc1`, the composite z-score is 0.433.

`CN(C)C(=O)[C@@]1(Cc2ccccc2)COC(c2ccc(OCCCO)cc2)=N1` returned a composite z-score of -0.0283. The same measure, in the same setting: to `CCN(CC)c1ccc(N2CC=CC34O[C@@H]5C=CCCOC(=O)C5[C@H]3C(=O)N(CCO)[C@@H]4C2=O)cc1` (stereo partly drawn) belongs 0.269; to `C[C@@H]1ON(c2ccc(I)cc2)[C@H](c2ccc(OC(=O)OC(C)(C)C)cc2)[C@H]1C(=O)N1C(=O)OC[C@H]1Cc1ccccc1`, -0.345; to `COc1cc(CO)cc(I)c1O[C@H]1C=C(C(=O)NCCO)C[C@@H](NCC2CCCCC2)[C@@H]1O`, -0.103.

On to `C=CCNC(=O)[C@@H]1[C@H]2C(=O)O[C@H](c3ccccc3)[C@H](c3ccccc3)N2[C@H](c2ccc(O)cc2)[C@@]12C(=O)Nc1ccc(C#CCC(C(=O)OC)C(=O)OC)cc12`, for which the composite z-score was 0.181.

`CCOC(=O)C1=C[C@@H](c2ccccc2)N(S(=O)(=O)c2ccc(C)cc2)[C@H]1c1ccccc1` gave a composite z-score of 0.753. On the same count and under the same terms, for `[N-]=[N+]=NC[C@H](Cc1ccccc1)NC(=O)c1ccccc1` the value was -0.414; for `COc1ccc(C(O)C2C=CC3C(=O)N(c4ccccc4)C(=O)C3N2Nc2ccccc2F)cc1` (stereo not drawn), 1. Same read-out and setting: for `C#C[C@@H](CC)O[Si](C#CCCCC#N)(C(C)C)C(C)C` the value was -0.0862; for `CCCCCCCCCCC(O)C1C=CC2C(=O)N(C)C(=O)C2N1Nc1cc(OC)c(OC)c(OC)c1` (stereo not drawn), 0.858.

On to `C=C[C@H](C)[C@H](OC(=O)Nc1ccc(OC)cc1)c1ccc(OCCO)cc1`, for which the composite z-score amounted to 0.931. `COCCOC(=O)N1C(=O)[C@@]2(c3cc(C#CC4(O)CCCCCC4)ccc31)[C@H](c1ccc(OCCO)cc1)N1[C@H](c3ccccc3)[C@H](c3ccccc3)OC(=O)[C@H]1[C@@H]2C(=O)Nc1nc2ccccc2s1` returned a composite z-score of 0.208.

Turning to `O=c1cccc(-c2ccco2)o1`, the composite z-score was -0.617. As for `CN(C)C(=O)[C@@]1(Cc2ccccc2N=[N+]=[N-])N=C(c2ccc(OCCCO)cc2)O[C@H]1c1ccccc1`, the composite z-score is 1.35. On the same count and under the same terms, to `CC(C)[C@H]1NC(=O)[C@@]23C(=O)N[C@@H](Cc4ccccc4)C2[C@H](C)[C@@]2(C)O[C@H]2C3/C=C/CCC/C=C/CNC(=O)[C@H](Cc2ccccc2)NC1=O` (stereo partly drawn) belongs -0.32; to `C=CCC(OC(C)=O)[C@@H]1[C@@H](N(Cc2cc3ccccc3o2)C(=O)c2ccc(-c3ccccc3)cc2)c2cc(OCCCO)ccc2N1C(=O)Cc1ccc(OC)cc1` (stereo partly drawn), 0.0935; to `[N-]=[N+]=NCc1ccccc1[C@H]1OC(c2ccc(OCCCO)cc2)=N[C@@]1(CCS(=O)(=O)c1ccccc1)C(=O)NCc1ccccc1`, 0.743.

Consider `CC(=O)n1cc(C(O)C2C=CC3C(=O)N(c4ccccc4)C(=O)C3N2Nc2ccc(C(C)C)cc2)c2ccccc21` (stereo not drawn), for which the composite z-score came to 0.883. Same read-out and setting: for `C=C(COC)C(=O)CC[C@H](OC(C)=O)c1ccc(OCCO)cc1` the value was -0.0486. The same measure, in the same setting: for `Cc1ccccc1C(O)C1C=CC2C(=O)NC(=O)C2N1Nc1ccc(Cl)cc1Cl` (stereo not drawn) the value was 0.751.

Another test can be described thus: change in splice reporter luminescence, either direction, cell-based, HEK293, spliceosome inhibition project, primary screen (AID 1101).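 Note: HEK293 cells carrying a splicing-competent luciferase reporter gene; test concentration not given here.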 The settings on record: HEK293 splicing luciferase reporter, 24 h, higher = more signal, called active from +8 up or from −8 down.
Take `CCOC(=O)C1=CCC(c2ccco2)N(S(=O)(=O)c2ccc(C)cc2)C1` (stereo not drawn): the z-score is 0.0407 (inactive). For the molecule `COCCOC(=O)N1C(=O)[C@@]2(c3cc(C#CCC(C(=O)OC)C(=O)OC)ccc31)[C@H](C(=O)NC[C@H](O)c1ccccc1)[C@H]1C(=O)O[C@H](c3ccccc3)[C@H](c3ccccc3)N1[C@@H]2c1ccc(OCCO)cc1`, the z-score is 0.28 (inactive).

As for `CCCNC(=O)[C@@]1(Sc2ccc(C)cc2)CC(=O)N(C(C)C)[C@@H]1c1ccc(CO)cc1I`, the z-score was -0.0862 (inactive). Regarding `COC(=O)[C@@]1(Cc2ccc(F)cc2)[C@H]2c3cc(C(=O)N4CCCC4)n(C)c3C[C@H]2CN1C(=O)c1ccccc1`, the z-score is -2.19 (inactive). As for `O=C1O[C@H](c2ccccc2)[C@H](c2ccccc2)N2[C@H]1[C@@H](C(=O)N1CCCCCCC1)[C@]1(C(=O)Nc3ccc(C#CC4(O)CCCCCC4)cc31)[C@H]2c1ccc(O)cc1`, the z-score is 0.69 (inactive). For `O=C1O[C@H](c2ccccc2)[C@H](c2ccccc2)N2[C@H]1[C@@H](C(=O)O)[C@]1(C(=O)Nc3ccc(C#CC4(O)CCCCCC4)cc31)[C@H]2c1ccc(O)cc1`, the z-score was -0.574 (inactive). Turning to `COCCOC(=O)N1C(=O)[C@@]2(c3ccccc31)[C@H](c1ccccc1OCCO)N1[C@H](c3ccccc3)[C@H](c3ccccc3)OC(=O)[C@H]1[C@@H]2C(N)=O`, the z-score was -2.08 (inactive). On to `NC(=O)[C@@H]1[C@H]2C(=O)O[C@H](c3ccccc3)[C@H](c3ccccc3)N2[C@H](c2ccc(OCCO)cc2)[C@@]12C(=O)Nc1ccc(C#CCCO)cc12`, for which the z-score was 1.02 (inactive). Still for that read-out and setting: for `Cc1cccc([C@H]2C[C@H]3C(Br)=C[C@@H]2C(=O)[C@]32CO2)c1` the value was -0.517 (inactive); for `COc1ccc(C#Cc2ccc3c(c2)[C@]2(C(=O)N3)[C@H](C(=O)Nc3nc4ccccc4s3)[C@H]3C(=O)O[C@H](c4ccccc4)[C@H](c4ccccc4)N3[C@@H]2c2ccccc2OCCO)cc1`, 0.17 (inactive). On the same count and under the same terms, to `C=CCNC(=O)[C@@H]1[C@H]2C(=O)O[C@H](c3ccccc3)[C@H](c3ccccc3)N2[C@H](c2ccc(OCCO)cc2)[C@@]12C(=O)N(C(=O)OCCOC)c1ccc(C#CCCO)cc12` belongs -1.53 (inactive).

For `COCC(=C=CC[C@@H](O)c1cccc(OCCO)c1)CCO`, the z-score was 0.317 (inactive). Still for that read-out and setting: for `COCCOC(=O)N1C(=O)[C@@]2(c3cc(C#CC4(O)CCCCCC4)ccc31)[C@H](C(=O)N1CCN(c3ncccn3)CC1)[C@H]1C(=O)O[C@H](c3ccccc3)[C@H](c3ccccc3)N1[C@@H]2c1ccccc1OCCO` the value was -0.278 (inactive); for `[N-]=[N+]=Nc1ccccc1C[C@]1(C(=O)O)N=C(c2ccc(OCCCO)cc2)O[C@H]1c1ccccc1N=[N+]=[N-]`, -1.55 (inactive). Take `NC(=O)NCC#Cc1ccc2c(c1)[C@]1(C(=O)N2)[C@H](C(=O)N2CCN(c3ncccn3)CC2)[C@H]2C(=O)O[C@H](c3ccccc3)[C@H](c3ccccc3)N2[C@@H]1c1ccc(OCCO)cc1`: the z-score was -0.245 (inactive).

Turning to `CN(C)C(=O)[C@@]1(Cc2ccccc2)COC(c2ccc(OCCCO)cc2)=N1`, the z-score was -0.781 (inactive). On the same count and under the same terms, to `CCN(CC)c1ccc(N2CC=CC34O[C@@H]5C=CCCOC(=O)C5[C@H]3C(=O)N(CCO)[C@@H]4C2=O)cc1` (stereo partly drawn) belongs -0.688 (inactive). As to `C[C@@H]1ON(c2ccc(I)cc2)[C@H](c2ccc(OC(=O)OC(C)(C)C)cc2)[C@H]1C(=O)N1C(=O)OC[C@H]1Cc1ccccc1`, the z-score is -1.78 (inactive). Still for that read-out and setting: for `COc1cc(CO)cc(I)c1O[C@H]1C=C(C(=O)NCCO)C[C@@H](NCC2CCCCC2)[C@@H]1O` the value was -0.47 (inactive); for `C=CCNC(=O)[C@@H]1[C@H]2C(=O)O[C@H](c3ccccc3)[C@H](c3ccccc3)N2[C@H](c2ccc(O)cc2)[C@@]12C(=O)Nc1ccc(C#CCC(C(=O)OC)C(=O)OC)cc12`, 0.246 (inactive).

With `CCOC(=O)C1=C[C@@H](c2ccccc2)N(S(=O)(=O)c2ccc(C)cc2)[C@H]1c1ccccc1`, the z-score was -0.924 (inactive). Turning to `[N-]=[N+]=NC[C@H](Cc1ccccc1)NC(=O)c1ccccc1`, the z-score was -0.0894 (inactive). With `COc1ccc(C(O)C2C=CC3C(=O)N(c4ccccc4)C(=O)C3N2Nc2ccccc2F)cc1` (stereo not drawn), the z-score was 0.747 (inactive). As for `C#C[C@@H](CC)O[Si](C#CCCCC#N)(C(C)C)C(C)C`, the z-score was -0.196 (inactive). For `CCCCCCCCCCC(O)C1C=CC2C(=O)N(C)C(=O)C2N1Nc1cc(OC)c(OC)c(OC)c1` (stereo not drawn), the z-score was 0.271 (inactive).

Turning to `C=C[C@H](C)[C@H](OC(=O)Nc1ccc(OC)cc1)c1ccc(OCCO)cc1`, the z-score is -0.921 (inactive). On the same count and under the same terms, for `COCCOC(=O)N1C(=O)[C@@]2(c3cc(C#CC4(O)CCCCCC4)ccc31)[C@H](c1ccc(OCCO)cc1)N1[C@H](c3ccccc3)[C@H](c3ccccc3)OC(=O)[C@H]1[C@@H]2C(=O)Nc1nc2ccccc2s1` the value was 0.268 (inactive); for `O=c1cccc(-c2ccco2)o1`, 0.935 (inactive); for `CN(C)C(=O)[C@@]1(Cc2ccccc2N=[N+]=[N-])N=C(c2ccc(OCCCO)cc2)O[C@H]1c1ccccc1`, 0.22 (inactive). As for `CC(C)[C@H]1NC(=O)[C@@]23C(=O)N[C@@H](Cc4ccccc4)C2[C@H](C)[C@@]2(C)O[C@H]2C3/C=C/CCC/C=C/CNC(=O)[C@H](Cc2ccccc2)NC1=O` (stereo partly drawn), the z-score is 0.286 (inactive). Regarding `C=CCC(OC(C)=O)[C@@H]1[C@@H](N(Cc2cc3ccccc3o2)C(=O)c2ccc(-c3ccccc3)cc2)c2cc(OCCCO)ccc2N1C(=O)Cc1ccc(OC)cc1` (stereo partly drawn), the z-score was -0.762 (inactive). On the same count and under the same terms, for `[N-]=[N+]=NCc1ccccc1[C@H]1OC(c2ccc(OCCCO)cc2)=N[C@@]1(CCS(=O)(=O)c1ccccc1)C(=O)NCc1ccccc1` the value was 0.118 (inactive).
